# From PubChem BioAssay AID2595 (National Center for Advancing Translational Sciences (NCATS), 2010)
# Where “and” joins values, the source holds several entries; their conditions need not be identical. Equal values may be shown once. Records with an inconclusive call do not appear. Calls of active or inactive are those of the source. Calls follow the shape of the dose curve; as a rule, active = well fitted inhibition curve with a large enough effect; inconclusive = small, poorly fitted or top-dose-only effect, or effect the other way; inactive = flat fitted curve, though single readings scatter.
# Biological target: Lysosomal acid glucosylceramidase (Homo sapiens) (UniProt P04062)
# Test: qHTS Assay for Inhibitors and Activators of N370S glucocerebrosidase as a Potential Chaperone Treatment of Gaucher Disease: Purified Non-mutant Glucocerebrosidase
# Details: purified wildtype GC, 4MU-beta-glucoside fluorescence, 40 min; series mostly up to 76.9 µM; activity change, negative = inhibition: at the top concentration
# From the text: NIH Chemical Genomics Center [NCGC] NIH Molecular Libraries Probe Production Centers Network [MLPCN] MLPCN Grant: MH086442-01 Assay Submitter (PI): Wei Zheng Glucocerebrosidase (GC) catalyzes the hydrolysis of beta-glucocerebroside to glucose and ceramide in lysosomes. Mutations in the glucocerebrosidase gene result in Gaucher disease, an autosomal recessive lysosomal storage disorder. Many of the mutations encountered in patients with Gaucher disease are missense alterations that may cause misfolding, decreased stability and/or mistrafficking of this lysosomal protein. […] These inhibitors include iminosugar analogs and three non-iminosugar inhibitors identified from a previous HTS of 62,000 compounds with the wild type recombinant enzyme. However, the enhancement of enzyme activity by the chaperone action of an enzyme inhibitor must be balanced against the direct inhibition of the enzyme. An enzyme activator could also function as a chaperone by binding to the enzyme and helping to correct its misfolding and mistrafficking. While activators for GC have not yet been identified, they may have better therapeutic potential than inhibitors. Therefore the discovery and development of chemical activators may provide a new strategy for the chaperone therapy. We have optimized a new assay using N370S mutant GC derived from the spleen of a Gaucher patient. […] In addition, the MLPCN compound library has expanded, which increases the chance of finding new and better probes. This assay characterizes compound activity using purified wildtype enzyme instead of mutant enzyme from tissue homogenate. Compound activity differences may be due to the absence of endogenous cofactors found in tissue homogenate as well as inherent differences in enzyme stability and catalytic activity between the N370S and wildtype forms of the protein.
# NCGC Assay Protocol Summary: This is a fluorogenic enzyme assay with 4-methylumbelliferyl-beta-D-glucopyranoside as the substrate and purified wildtype glucocerebrosidase as the enzyme preparation. Upon the hydrolysis of this fluorogenic substrate, the resulting product, […] which can be detected by a standard fluorescence plate reader. Data were normalized to the controls for basal activity (without enzyme) and 100% activity (with enzyme). The AC50 values were determined from concentration-response data modeled with the standard Hill equation. Assay buffer: 50 mM citric acid (titrated with potassium phosphate to pH 5.0), 100 mM potassium chloride, 10 mM sodium chloride, 1 mM magnesium chloride, 0.01% Tween-20. 1536-well assay protocol: (1) Add 2 ul/well of glucocerebrosidase enzyme solution (5 nM final) (2) Add 23 nL compounds in DMSO solution. The final titration was 0.5 nM to 58 uM. (3) Add 2 ul of substrate (1 mM final) (4) Incubate at 37C for 40 min. (5) Add 2 ul stop solution (1M NaOH and 1M Glycine mixture, pH 10) (6) Detect the assay plate in a ViewLux plate reader (PerkinElmer) with Ex=365 nm and Em=440nm. Keywords: Glucocerebrosidase, beta-glucosidase, Gaucher Disease, pharmacological chaperone, chaperone therapy, high throughput screening, glucocerebrosidase inhibitor, MLSMR, MLSCN, NIH Roadmap, qHTS and NCGC
# Lysosomal acid glucosylceramidase (Homo sapiens), sequence (P04062 whole entry, looked up): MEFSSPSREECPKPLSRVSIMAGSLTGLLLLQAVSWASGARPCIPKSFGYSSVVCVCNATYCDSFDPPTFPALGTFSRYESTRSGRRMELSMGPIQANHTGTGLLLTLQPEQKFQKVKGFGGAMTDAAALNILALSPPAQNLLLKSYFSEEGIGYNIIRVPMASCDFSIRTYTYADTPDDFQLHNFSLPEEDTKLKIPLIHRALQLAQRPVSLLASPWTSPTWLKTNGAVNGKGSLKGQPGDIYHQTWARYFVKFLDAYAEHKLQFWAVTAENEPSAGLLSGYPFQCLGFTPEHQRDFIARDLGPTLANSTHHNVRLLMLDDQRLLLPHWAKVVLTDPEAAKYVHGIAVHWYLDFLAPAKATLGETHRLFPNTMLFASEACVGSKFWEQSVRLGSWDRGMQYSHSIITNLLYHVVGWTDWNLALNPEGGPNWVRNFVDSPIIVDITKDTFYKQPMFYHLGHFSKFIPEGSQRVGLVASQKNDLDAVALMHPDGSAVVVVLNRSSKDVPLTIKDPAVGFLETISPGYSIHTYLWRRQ
Structure (SMILES),Potency,"activity change, negative = inhibition"
O=S(=O)(c1ccc2ccccc2c1)N1CCN(c2nc(-c3cccs3)nc3ccccc23)CC1,8.91 µM (active),
O=S(=O)(c1ccc(F)cc1)N1CCN(c2nc(-c3ccc(F)cc3)nc3cc(Cl)ccc23)CC1,,4.56% (inactive)
O=S(=O)(c1ccccc1C(F)(F)F)N1CCN(c2nc(-c3cccs3)nc3ccccc23)CC1,4.47 µM (active),
S=C(NCCCc1cnc[nH]1)NCCCN(Cc1ccc(Cl)c(Cl)c1)c1ccc(Br)cn1,0.708 µM (active),
O=S(=O)(c1cccc(C(F)(F)F)c1)N1CCN(c2nc(-c3cccs3)nc3cc(Cl)ccc23)CC1,,-10.7% (inactive)
OCCNc1nc(-c2cccs2)nc2ccccc12,17.8 µM (active),
Cc1cc(C)cc(N(CC(=O)NC2CCCCCC2)S(=O)(=O)c2c(C)[nH]c(=O)[nH]c2=O)c1,0.398 µM (active),
O=S(=O)(c1ccc(Cl)cc1)N1CCN(c2nc(-c3ccc(Cl)cc3)nc3ccccc23)CC1,,-17.5% (inactive)
NS(=O)(=O)c1ccc(S(=O)(=O)N2CCN(c3nc(-c4cccs4)nc4ccccc34)CC2)cc1,15.8 µM (active),
O=S(=O)(Cc1ccccc1)N1CCN(c2nc(-c3cccs3)nc3ccccc23)CC1,10 µM (active),
O=S(=O)(c1ccc(Cl)cc1)N1CCN(c2nc(-c3ccc(F)cc3)nc3cc(Cl)ccc23)CC1,,-7.55% (inactive)
O=S(=O)(c1ccc(Cl)cc1)N1CCN(c2nc(Nc3cc(Cl)ccc3O)nc3ccccc23)CC1,1.26 µM (active),
CC(C)(C)C(=O)OCCNc1nc(-c2ccccc2)nc2ccccc12,0.708 µM (active),
O=S(=O)(c1ccccc1Cl)N1CCN(c2nc(-c3cccs3)nc3ccccc23)CC1,2.82 µM (active),
O=S(=O)(c1cccs1)N1CCN(c2nc(-c3cccs3)nc3ccccc23)CC1,8.91 µM (active),
COc1cccc(S(=O)(=O)N2CCN(c3nc(-c4cccs4)nc4ccccc34)CC2)c1,10 µM (active),
O=S(=O)(c1ccc(Cl)cc1)N1CCN(c2nc(-c3cccc(Br)c3)nc3ccccc23)CC1,,-13.9% (inactive)

Structure (SMILES),Potency,"activity change, negative = inhibition"
O=S(=O)(c1ccc(Cl)cc1)N1CCN(c2nc(-c3cccs3)nc3ccccc23)CC1,2.51 µM (active) and 6.31 µM (active),
O=S(=O)(c1ccc(F)cc1)N1CCN(c2nc(-c3cccs3)nc3cc(Cl)ccc23)CC1,,1.31% (inactive)
O=S(=O)(c1ccc2c(c1)OCCO2)N1CCN(c2nc(-c3ccccc3)nc3ccccc23)CC1,12.6 µM (active),
O=S(=O)(c1cccc2ccccc12)N1CCN(c2nc(-c3cccs3)nc3ccccc23)CC1,14.1 µM (active),
O=C(c1ccc2c(c1)OCCO2)N1CCN(c2nc(-c3cccs3)nc3ccccc23)CC1,31.6 µM (active),
Cc1ccc(S(=O)(=O)N2CCN(c3nc(-c4ccc(F)cc4)nc4cc(Cl)ccc34)CC2)cc1,,-8.86% (inactive)
COc1ccc(S(=O)(=O)N2CCN(c3nc(-c4cccs4)nc4ccccc34)CC2)cc1,14.1 µM (active),
Cc1ccc(S(=O)(=O)N2CCN(c3nc(-c4cccs4)nc4ccccc34)CC2)cc1,2 µM (active) and 10 µM (active),
O=S(=O)(c1ccc(F)cc1)N1CCN(c2nc(-c3cccc(Br)c3)nc3ccccc23)CC1,,-16.4% (inactive)
COc1ccc(-c2nc(N3CCN(S(=O)(=O)c4ccc(F)cc4)CC3)c3ccccc3n2)cc1,,-25.8% (inactive)
Cc1ccc(Cl)cc1NC(=O)c1ccccc1OCC(=O)Nc1ccc(Cl)cc1,,15.2% [at 57.5 µM] (inactive)
O=S(=O)(c1ccc2c(c1)OCCO2)N1CCN(c2nc(-c3cccs3)nc3ccccc23)CC1,2.51 µM (active),
CC(C)C(C)NC(=O)CSc1nc2scc(-c3ccco3)c2c(=O)n1-c1ccccc1 (centres undefined),,-7.04% [at 57.5 µM] (inactive)
Cc1ccc(-c2nc(N3CCN(S(=O)(=O)c4ccc(F)cc4)CC3)c3ccc(Cl)cc3n2)cc1,,-11.6% (inactive)
O=S(=O)(c1ccccc1)N1CCN(c2nc(-c3ccc(F)cc3)nc3cc(Cl)ccc23)CC1,,-0.12% (inactive)
c1csc(-c2nc(NCC3CCCO3)c3ccccc3n2)c1 (centres undefined),15.8 µM (active),
O=S(=O)(c1ccc(F)cc1)N1CCN(c2nc(-c3ccccc3)nc3cc(Cl)ccc23)CC1,,-2.36% (inactive)
